According to a collection of fitness landscapes (doi:10.1016/j.celrep.2020.107928):
Whole data set: some 81,000 sequences, median “one-hybrid fitness for binding parS DNA” near -0.17, cut for the highest 2% near 0.51. The list comes from a sample in which the highest values are over-represented; it also holds similar and randomly drawn sequences.

B1: Caulobacter ParB omega fusion; a variant is named by its letters at X, in order, B8GW30 (parent)
chain: MESVVVGEPGMSEGRRGLGRGLSALLGEVDAAPAQAPGEQLGGSREAPIEILQRNPDQPRRTFREEDLEDLSNSIREKGVLQPILVRPSPDTAGEYQIVAGERAWRAAQRAGLKTVPIMVRELDDLAVLEIGIIENVQRADLNVLEEALSYKVLMEKFERTQENIAQTIGKSXSHVANXMRLLXLPDEVQSYLVSGELTAXHARAIAAAADPVALAKQIIEGGLSVRETEALARKAPNLSAGKSKGGRPPRVKDTDTQALESDLSSVLGLDVSIDHRGSTGTLTITYATLEQLDDLCNRLTRGI

Variants of: B1
Test: one-hybrid fitness for binding parS DNA (scaled: cognate 1, non-cognate 0); higher = stronger binding
Conditions: with parS DNA site
Method in brief: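 In E. coli USO, a HIS3 reporter with its site placed 19 bp from the promoter was used to select Caulobacter ParB variants randomised at four specificity codons. Growth lasted 48 hours at 37°C on histidine-free M9 containing 0.1 mM IPTG and 5 mM 3-AT. Fitness was taken as the log change in variant-to-wild-type read ratio from Illumina sequencing of pre- and post-selection plasmids, rescaled between the non-cognate and cognate sites.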

| Variant | one-hybrid fitness for binding parS DNA |
| --- | --- |
| GGWR | ≤ 0.2 |
| ITFG | ≤ 0.2 |
| ITHW | ≤ 0.2 |
| KYTR | ≤ 0.2 |
| QQLK | ≤ 0.2 |
| YTGV | ≤ 0.2 |
| NFEC | ≤ 0.2 |
| RTEC | 0.874 |
| RSEN | 0.333 |
| RFEC | 0.727 |
| RTEK | ≤ 0.2 |
| RSED | ≤ 0.2 |
| RFEI | ≤ 0.2 |
| RSEC | 0.739 |
| RTEY | 0.414 |
| YRPK | ≤ 0.2 |
| DVSL | ≤ 0.2 |
| PMLT | ≤ 0.2 |
| QLTV | ≤ 0.2 |
| RLQW | 0.245 |
| SPHY | ≤ 0.2 |
| KVAV | ≤ 0.2 |
| NKDH | ≤ 0.2 |
| AYAS | ≤ 0.2 |

| Variant | one-hybrid fitness for binding parS DNA |
| --- | --- |
| MADT | ≤ 0.2 |
| LSCT | ≤ 0.2 |
| RGSA | 0.399 |
| RASA | 0.595 |
| RDSA | ≤ 0.2 |
| RPSA | ≤ 0.2 |
| DASA | ≤ 0.2 |
| NASA | ≤ 0.2 |
| RTSA | 0.591 |
| RCSA | 0.575 |
| DTSA | ≤ 0.2 |
| RWSA | 0.429 |
| NTSA | ≤ 0.2 |
| RSSA | 0.583 |
| CEWG | ≤ 0.2 |
| PPVE | ≤ 0.2 |
| RGTE | ≤ 0.2 |
| VPLK | ≤ 0.2 |
| LSLN | ≤ 0.2 |
| KMRA | ≤ 0.2 |
| APLY | ≤ 0.2 |
| YCRA | ≤ 0.2 |
| PHDR | ≤ 0.2 |
| INAG | ≤ 0.2 |

| Variant | one-hybrid fitness for binding parS DNA |
| --- | --- |
| RHSA | 0.515 |
| DLSA | ≤ 0.2 |
| RESA | ≤ 0.2 |
| DHSA | ≤ 0.2 |
| NMSA | ≤ 0.2 |
| CFSA | ≤ 0.2 |
| RFSA | 0.572 |
| RLSA | 0.587 |
| RMSA | 0.59 |
| SFSA | ≤ 0.2 |
| QQWL | ≤ 0.2 |
| HSTQ | ≤ 0.2 |
| QIPS | ≤ 0.2 |
| NIHV | ≤ 0.2 |
| LAFG | ≤ 0.2 |
| NNTV | ≤ 0.2 |
| SRTI | ≤ 0.2 |
| LHLI | ≤ 0.2 |
| FTFT | ≤ 0.2 |
| RKFT | 0.771 |
| RKFH | 0.211 |
| RKFD | ≤ 0.2 |
| RKAR | ≤ 0.2 |
| RKAK | ≤ 0.2 |

| Variant | one-hybrid fitness for binding parS DNA |
| --- | --- |
| RKAT | 0.818 |
| TVYC | ≤ 0.2 |
| QLDE | ≤ 0.2 |
| GTYL | ≤ 0.2 |
| NKHA | ≤ 0.2 |
| RKHA | 0.67 |
| RKYA | 0.579 |
| RKPA | 0.223 |
| RKIA | 0.451 |
| RKQA | 0.712 |
| RKSA | 0.717 |
| AYMW | ≤ 0.2 |
| WTLN | ≤ 0.2 |
| CKRT | ≤ 0.2 |
| VEKG | ≤ 0.2 |
| ALQI | ≤ 0.2 |
| MAKW | ≤ 0.2 |
| GFDC | ≤ 0.2 |
| WTHF | ≤ 0.2 |
| RKLA | 0.547 |
| RKRA | 0.774 |
| RKGA | 0.694 |
| NKRA | ≤ 0.2 |
| QRWL | ≤ 0.2 |

| Variant | one-hybrid fitness for binding parS DNA |
| --- | --- |
| LNLV | ≤ 0.2 |
| PQAL | ≤ 0.2 |
| PVGY | ≤ 0.2 |
| PLAI | ≤ 0.2 |
| RIYW | 0.296 |
| DVVA | ≤ 0.2 |
| DVKA | ≤ 0.2 |
| SVKA | ≤ 0.2 |
| RVKA | 0.756 |
| RVVA | 0.565 |
| NVVA | ≤ 0.2 |
| ALNW | ≤ 0.2 |
| ACFK | ≤ 0.2 |
| PSMV | ≤ 0.2 |
| RMPA | 0.393 |
| RLIA | 0.592 |
| RSIA | 0.474 |
| RPIA | ≤ 0.2 |
| RMIA | 0.537 |
| RWIA | 0.295 |
| RTPA | 0.363 |
| RTIA | 0.542 |
| RCIA | 0.551 |
| RLPA | 0.376 |

| Variant | one-hybrid fitness for binding parS DNA |
| --- | --- |
| VHRF | ≤ 0.2 |
| NYLC | ≤ 0.2 |
| ALEW | ≤ 0.2 |
| NIYW | ≤ 0.2 |
| RCNY | 0.482 |
| RARY | 0.552 |
| RRYY | 0.28 |
| RRNY | 0.727 |
| RRDY | 0.289 |
| RAYY | 0.501 |
| RMQY | 0.546 |
| RADY | 0.389 |
| RRRY | 0.812 |
| RRFY | 0.274 |
| RCQY | 0.493 |
| RPQY | ≤ 0.2 |
| AECV | ≤ 0.2 |
| GPSG | ≤ 0.2 |
| TNDG | ≤ 0.2 |
| LTTC | ≤ 0.2 |
| SCLR | ≤ 0.2 |
| VNDE | ≤ 0.2 |
| FAPS | ≤ 0.2 |
| LNVW | ≤ 0.2 |

| Variant | one-hybrid fitness for binding parS DNA |
| --- | --- |
| RNEL | ≤ 0.2 |
| RFDY | 0.443 |
| RLDY | 0.451 |
| RLRY | 0.645 |
| RFYY | 0.383 |
| RFRY | 0.533 |
| RSGY | 0.482 |
| RSYY | 0.457 |
| RTGY | 0.593 |
| RSDY | 0.352 |
| RSRY | 0.55 |
| RLYY | 0.497 |
| RPGY | ≤ 0.2 |
| RRGE | ≤ 0.2 |
| LRQS | ≤ 0.2 |
| LLPK | ≤ 0.2 |
| ALSN | ≤ 0.2 |
| RTYY | 0.49 |
| RIYY | 0.475 |
| RMIY | 0.467 |
| RMRY | 0.777 |
| RMYY | 0.483 |
| RTRY | 0.828 |
| RCRY | 0.695 |

| Variant | one-hybrid fitness for binding parS DNA |
| --- | --- |
| RIAY | 0.484 |
| RPRY | ≤ 0.2 |
| RTLY | 0.495 |
| RIRY | 0.617 |
| RCYY | 0.472 |
| EDER | ≤ 0.2 |
| KRAT | ≤ 0.2 |
| DYVS | ≤ 0.2 |
| MMHG | ≤ 0.2 |
| SFLE | ≤ 0.2 |
| PRQV | ≤ 0.2 |
| RTDY | 0.437 |
| RSNY | 0.496 |
| RTNY | 0.659 |
| DVRM | ≤ 0.2 |
| RAHQ | ≤ 0.2 |
| RARK | ≤ 0.2 |
| RARC | 0.921 |
| RAWC | 0.927 |
| RAWQ | ≤ 0.2 |
| RAWF | 0.245 |
| RAHC | 0.983 |
| RACK | ≤ 0.2 |
| RACR | ≤ 0.2 |

| Variant | one-hybrid fitness for binding parS DNA |
| --- | --- |
| RAHY | 0.472 |
| RARR | ≤ 0.2 |
| RACC | 0.962 |
| CWYT | ≤ 0.2 |
| HLQT | ≤ 0.2 |
| YDQM | ≤ 0.2 |
| VCTK | ≤ 0.2 |
| QSGL | ≤ 0.2 |
| IVAE | ≤ 0.2 |
| SVEV | ≤ 0.2 |
| VAFA | ≤ 0.2 |
| TVDW | ≤ 0.2 |
| EQMM | ≤ 0.2 |
| RAYF | 0.264 |
| RASC | 0.973 |
| RAYC | 0.99 |
| RAQP | ≤ 0.2 |
| RASP | ≤ 0.2 |
| RAQH | 0.211 |
| RALC | 0.968 |
| RAYK | ≤ 0.2 |
| RALR | ≤ 0.2 |
| RALM | 0.34 |
| RAQC | 0.987 |

| Variant | one-hybrid fitness for binding parS DNA |
| --- | --- |
| RASD | ≤ 0.2 |
| WCQR | ≤ 0.2 |
| CHEL | ≤ 0.2 |
| DWAG | ≤ 0.2 |
| PWPN | ≤ 0.2 |
| IYAV | ≤ 0.2 |
| YPAT | ≤ 0.2 |
| WGPT | ≤ 0.2 |
| KAKV | ≤ 0.2 |
| PNIE | ≤ 0.2 |
| TVLI | ≤ 0.2 |
| CNIV | ≤ 0.2 |
| KLAN | ≤ 0.2 |
| DLHL | ≤ 0.2 |
| LCNK | ≤ 0.2 |
| PFMG | ≤ 0.2 |
| SAPW | ≤ 0.2 |
| DGTW | ≤ 0.2 |
| RKMT | 0.824 |
| RKMF | ≤ 0.2 |
| RKMY | 0.386 |
| RRMT | 0.6 |
| RTMT | 0.935 |
| RTMQ | 0.208 |

| Variant | one-hybrid fitness for binding parS DNA |
| --- | --- |
| RGMT | 0.457 |
| RRMQ | ≤ 0.2 |
| RRMF | ≤ 0.2 |
| RTMF | 0.245 |
| RDMT | ≤ 0.2 |
| RSMT | 0.813 |
| AQDS | ≤ 0.2 |
| QQQY | ≤ 0.2 |
| PPNS | ≤ 0.2 |
| GHCG | ≤ 0.2 |
| VYPW | ≤ 0.2 |
| TWKG | ≤ 0.2 |
| RLMQ | ≤ 0.2 |
| REMT | ≤ 0.2 |
| RPMT | ≤ 0.2 |
| RCMT | 0.921 |
| RIMK | ≤ 0.2 |
| RLMK | ≤ 0.2 |
| RLMT | 0.955 |
| RIMF | 0.247 |
| RFMF | 0.245 |
| RFMT | 0.754 |
| RIMT | 0.878 |
| DFMT | ≤ 0.2 |

| Variant | one-hybrid fitness for binding parS DNA |
| --- | --- |
| FHRK | ≤ 0.2 |
| ACEY | ≤ 0.2 |
| KYCS | ≤ 0.2 |
| TTLF | ≤ 0.2 |
| SFCW | ≤ 0.2 |
| HHQT | ≤ 0.2 |
| SRMA | ≤ 0.2 |
| QDSQ | ≤ 0.2 |
| KLPC | ≤ 0.2 |
| IKAG | ≤ 0.2 |
| HGIV | ≤ 0.2 |
| RHMT | 0.87 |
| RHML | ≤ 0.2 |
| RAMP | ≤ 0.2 |
| RMMT | 0.874 |
| RMMF | 0.247 |
| RMMK | ≤ 0.2 |
| RAMT | 0.878 |
| RHMR | ≤ 0.2 |
| RAMN | 0.41 |
| MMTS | ≤ 0.2 |
| SEPR | ≤ 0.2 |
| ENLY | ≤ 0.2 |
| PAVK | ≤ 0.2 |

| Variant | one-hybrid fitness for binding parS DNA |
| --- | --- |
| IFRK | ≤ 0.2 |
| PDML | ≤ 0.2 |
| THSD | ≤ 0.2 |
| RTWR | 0.207 |
| RTCC | 0.959 |
| RTDC | 0.887 |
| RTQC | 0.974 |
| RTWM | 0.381 |
| RTDK | ≤ 0.2 |
| RTCN | 0.451 |
| RTDQ | ≤ 0.2 |
| RTQP | ≤ 0.2 |
| RTQN | 0.442 |
| RTCD | ≤ 0.2 |
| RTWC | 0.985 |
| QNHE | ≤ 0.2 |
| TINS | ≤ 0.2 |
| DDHK | ≤ 0.2 |
